Experimental data taken from ChEMBL document CHEMBL1201862, “PubChem BioAssay data set” (2004).
Among all 400,000 compounds or so, about 2,100 (0.53%) were called active. Inconclusive results (about 14%) are left out. This is one part of a sample in which actives are shown more often than they occur. The rule behind the calls is not given here.

Target: Ataxin-2 (Homo sapiens) (UniProt Q99700)
Assay: qHTS for Inhibitors of ATXN expression.
Type: functional

Chain of Ataxin-2 (Homo sapiens) (Q99700 whole entry): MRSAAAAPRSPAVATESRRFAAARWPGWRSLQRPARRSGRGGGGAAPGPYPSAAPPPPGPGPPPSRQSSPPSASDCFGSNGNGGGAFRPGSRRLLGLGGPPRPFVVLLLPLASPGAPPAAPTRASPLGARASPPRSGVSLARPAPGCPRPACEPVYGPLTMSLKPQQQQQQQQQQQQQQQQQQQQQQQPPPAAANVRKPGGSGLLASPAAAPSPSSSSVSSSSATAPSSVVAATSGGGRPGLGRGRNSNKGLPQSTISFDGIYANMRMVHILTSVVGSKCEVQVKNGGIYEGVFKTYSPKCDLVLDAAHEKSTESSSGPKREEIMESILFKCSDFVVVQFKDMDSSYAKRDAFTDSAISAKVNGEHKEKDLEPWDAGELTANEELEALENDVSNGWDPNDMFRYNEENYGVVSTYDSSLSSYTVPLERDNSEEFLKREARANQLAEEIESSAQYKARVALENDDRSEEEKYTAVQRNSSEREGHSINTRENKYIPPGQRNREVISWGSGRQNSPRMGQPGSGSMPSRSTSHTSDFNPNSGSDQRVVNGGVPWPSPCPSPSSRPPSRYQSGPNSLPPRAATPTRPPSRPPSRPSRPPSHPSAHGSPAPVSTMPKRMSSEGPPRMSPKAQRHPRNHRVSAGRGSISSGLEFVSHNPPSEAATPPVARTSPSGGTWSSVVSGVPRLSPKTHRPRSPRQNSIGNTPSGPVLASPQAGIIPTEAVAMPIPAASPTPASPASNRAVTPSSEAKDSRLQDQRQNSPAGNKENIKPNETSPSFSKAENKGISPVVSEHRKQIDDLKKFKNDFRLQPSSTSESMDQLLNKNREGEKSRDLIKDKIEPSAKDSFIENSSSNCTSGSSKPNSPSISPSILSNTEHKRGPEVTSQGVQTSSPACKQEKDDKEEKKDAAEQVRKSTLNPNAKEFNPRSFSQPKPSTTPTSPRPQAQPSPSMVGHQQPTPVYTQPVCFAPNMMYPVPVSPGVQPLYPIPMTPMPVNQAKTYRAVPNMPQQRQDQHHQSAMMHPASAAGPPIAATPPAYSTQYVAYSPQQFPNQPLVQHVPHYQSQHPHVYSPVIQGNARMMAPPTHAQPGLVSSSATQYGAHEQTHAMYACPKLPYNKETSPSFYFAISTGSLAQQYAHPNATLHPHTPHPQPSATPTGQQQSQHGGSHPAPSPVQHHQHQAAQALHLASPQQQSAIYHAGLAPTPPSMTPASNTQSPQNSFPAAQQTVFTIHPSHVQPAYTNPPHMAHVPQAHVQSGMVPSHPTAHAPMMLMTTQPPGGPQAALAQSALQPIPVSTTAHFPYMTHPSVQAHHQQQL

| SMILES | Potency |
| --- | --- |
| N#Cc1cc2cc3ccccc3nc2n2c(=O)c3ccccc3nc12 | inactive |
| CCOC(=O)C1=NOC2(C1)C(=O)Nc1ccc(OC(F)(F)F)cc12 (centres undefined) | 39.8 µM (active) |
| O=C(CNC(=O)c1ccccc1Br)N/N=C/c1ccccc1O | inactive |
| CCCn1nc(NC(=O)c2ccco2)c2cc3cc(C)ccc3nc21 | inactive |
| N#Cc1c(O)nc2c(c1-c1cccnc1)COc1ccccc1-2 | inactive |
| CCOc1cc(C(c2c(C)[nH]n(-c3ccccc3)c2=O)c2c(C)[nH]n(-c3ccccc3)c2=O)ccc1O | 28.2 µM (active) |
| CCCc1nnc(NC(=O)c2nc(S(=O)(=O)Cc3cccc(C)c3)ncc2Cl)s1 | 35.5 µM (active) |
| CCOC(=O)C1=C(NC(=O)c2cc(S(=O)(=O)N3CCOCC3)ccc2C)Nc2ccccc2N=C1CC | inactive |
| CC(C)(C=O)C1=CC(=O)c2ccccc2C1=O | 10 µM (active) |
| COc1ccc(CCNC(=S)NC(=O)c2cc(OC)c(OC)c(OC)c2)cc1OC | inactive |
| Cc1nn(-c2ccccc2)c(N2CCCC2)c1/C=N/Nc1ccc(S(=O)(=O)Nc2ccccc2)cc1[N+](=O)[O-] | 31.6 µM (active) |
| O=C(CCN1C(=O)/C(=C\c2ccc(F)cc2)SC1=S)Nc1ccccc1 | inactive |
| Clc1cccc2sc(N3CCN(c4ccccc4)CC3)nc12 | inactive |
| CC(C)c1noc(-c2ccccc2OCC(=O)Nc2ccccc2[N+](=O)[O-])n1 | 39.8 µM (active) |
| CNC(=O)c1ccc(NC(=O)C2CCN(S(=O)(=O)c3cccc(C(F)(F)F)c3)CC2)cc1 | inactive |
| Cc1cccc2c(C(=O)O)c3cccc(C)c3nc12 | inactive |
| C/N=c1\scc(-c2ccc(OC)cc2)n1/N=C(\C)c1cccnc1 | inactive |
| CCCN(CCC)CCCN=C(S)Nc1ccc2nc3n(c(=O)c2c1)CCCCC3 | inactive |
| N#Cc1cccc(CN2CCCN(Cc3ccc(F)cc3)S2(=O)=O)c1 | inactive |
| Cc1ccc(OCCn2cnc3ccccc3c2=O)c([N+](=O)[O-])c1 | inactive |
| COc1cc2c(cc1OC)CN(C1CCC(C(C)(C)C)CC1)CC2 (centres undefined) | inactive |
| O=[N+]([O-])c1ccc(Cc2ccccn2)c([N+](=O)[O-])c1 | inactive |

| SMILES | Potency |
| --- | --- |
| O=C(CCCCCn1c(=S)[nH]c2ccc(N3CCOCC3)cc2c1=O)NCc1cccc(Cl)c1 | inactive |
| Cc1c(CC(=O)NCc2ccccc2Cl)c(=O)oc2cc(O)ccc12 | inactive |
| Cc1c(CC(=O)N2CCN(C(=O)C3COc4ccccc4O3)CC2)c(=O)oc2cc(O)c(Cl)cc12 (centres undefined) | inactive |
| CCNC(=S)N/N=C/c1sc(N2CCCCC2)nc1-c1cccs1 | inactive |
| COC(=O)C(C)N=C(S)N1CCN(c2c(F)cc3c(=O)c(C(=O)O)cn(C4CC4)c3c2OC)CC1C (centres undefined) | inactive |
| c1ccc(CNc2ncnc3sc4c(c23)CCCC4)nc1 | inactive |
| O=c1cc(C(Cl)(Cl)Cl)oc2c1ccc1ccccc12 | 35.5 µM (active) |
| CCCNC(=O)C[S+]([O-])Cc1nc(-c2ccccc2C)oc1C (centres undefined) | inactive |
| O=C(CCl)Nc1cccc(-c2cnc3ccccc3n2)c1 | 3.98 µM (active) |
| COc1ccc(Cc2nnc(S)n2NC(=O)Nc2ccc(C)cc2)cc1 | inactive |
| CC(C)c1cc(NCCOCCO)n2c(nc3ccccc32)c1C#N | inactive |
| COc1ccc(CCNC(=O)CSc2cn(CCNC(=O)c3cccc(C(F)(F)F)c3)c3ccccc23)cc1OC | 22.4 µM (active) |
| COc1ccccc1C(=O)Nc1nc2n(n1)C(c1ccc(F)cc1)C=C(c1ccc(Cl)cc1)N2 (centres undefined) | inactive |
| O=C(Oc1cccc2ccccc12)C1CC1 | inactive |
| CCOC(=O)c1c(-c2ccc(C)o2)csc1NC(=S)NC(=O)N(C)C | 39.8 µM (active) |
| CC(C)OC(=O)CC(=O)CSc1nc2c(c(-c3cccs3)c1C#N)CCC2 | inactive |
| O=C(Oc1cc2oc(=O)cc(-c3ccccc3)c2cc1Cl)C1CCCCC1 | inactive |
| COCCNC(=S)N/N=C/c1ccc2c(c1)OCCO2 | inactive |
| Cc1cc(-c2sccc2Br)nc(-n2cccc2)n1 | inactive |
| N=c1n(CCO)c2ccccc2n1CCOc1ccc(Cl)cc1Cl | 25.1 µM (active) |
| O=C1/C(=C\Nn2cnnc2)c2ccccc2C(=O)N1c1ccccc1F | inactive |
| O=c1c(Br)c(Br)cnn1-c1ccccc1 | 4.23 µM (active) |

| SMILES | Potency |
| --- | --- |
| Cc1nc(SCC(=O)Nc2nc3ccccc3s2)c(C#N)c(C)c1C | inactive |
| Cc1ccc(S(=O)(=O)N2C[C@@H](C)[C@]3(C2)[C@H](O)[C@H](OC(=O)Nc2cccs2)C[C@H]2C(=O)N(c4ccccc4)C(=O)[C@H]23)cc1 | 35.5 µM (active) |
| COc1cccc(NC(=O)CSc2nc3ccc(NC(=O)c4ccco4)cc3s2)c1 | 35.5 µM (active) |
| Cc1ccc(C(=O)NNC(=O)c2cc3ccccc3cc2O)cc1 | inactive |
| COC(=O)c1ccsc1NC(=O)c1cccc(OC)c1 | inactive |
| CN(C)c1ccc(/C=N/NC(=O)c2ccc(Cn3cc(Br)cn3)o2)cc1 | inactive |
| COc1cc(OC)nc(C(NC(=O)C2CCN(Cc3c[nH]c4ccccc34)CC2)c2ccc(Cl)cc2)n1 (centres undefined) | 35.5 µM (active) |
| Cc1ccc(-c2nc3ccc(C)cn3c2Cc2ccsc2)cc1 | 22.4 µM (active) |
| CCOC(=O)/C(=C\C=C1/Sc2cc(OCC)c(OCC)cc2N1CC)C(C)=O | inactive |
| COC(=O)c1cc2c(=O)c3ccccc3oc2nc1/C=C/N(C)C | inactive |
| COc1cc(C2Nc3ccc4ccccc4c3C3=C2C(=O)CC(C)(C)C3)ccc1OCC(=O)O (centres undefined) | inactive |
| CCOC(=O)c1cnc2ccc(C)cc2c1N(C)Cc1ccccc1 | inactive |
| CC(C)=Cc1c(O)n2ccccc2nc1=O | inactive |
| Cc1sc2c(c1C)C(O)=C(/C=N/c1ccccn1)S(=O)(=O)N2C | inactive |
| O=S(=O)(NCc1csc(-c2cccs2)n1)c1ccc(Cl)cc1 | inactive |
| COc1ccc(OCCC(=O)NCCN2CCOCC2)cc1 | inactive |
| CC(=O)c1ccccc1NCC(=O)Nc1ccc(C)cc1 | inactive |
| COc1cccc(-c2ccc3c(N)c(C(=O)NC4CC4)sc3n2)c1 | inactive |
| CNC(=O)COC(=O)/C=C/c1nc2ccccc2s1 | inactive |
| CCOc1nc2cnccc2n(CC(=O)Nc2ccc(C)c(C)c2)c1=O | inactive |
